Screens from PubChem BioAssay.
RGS16-Gao HTS – modulates binding between human RGS16 and Galphao. binding response (% of control), % at 10 µM. O15492+P09471. AID 1441. 0.38% of 220,000 active. bead-based flow cytometry RGS16-Galphao binding, fluorescence; actives lie on both sides;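 further: Galphao activated by GDP with aluminum fluoride before binding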
RGS4-Gao reg – modulates binding of RGS4 to human Galphao | Multiplexed bead flow cytometry; actives lie on both sides | binding response (% of control), % at 10 µM | 0.33% of 220,000 active | AID 1415; in the data active means binding response below about 49% or above about 150%; inactive means in between;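 further: fluorescent Galphao activated with aluminum fluoride binding bead-coupled RGS4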
Target sequence (P09471 whole entry, looked up): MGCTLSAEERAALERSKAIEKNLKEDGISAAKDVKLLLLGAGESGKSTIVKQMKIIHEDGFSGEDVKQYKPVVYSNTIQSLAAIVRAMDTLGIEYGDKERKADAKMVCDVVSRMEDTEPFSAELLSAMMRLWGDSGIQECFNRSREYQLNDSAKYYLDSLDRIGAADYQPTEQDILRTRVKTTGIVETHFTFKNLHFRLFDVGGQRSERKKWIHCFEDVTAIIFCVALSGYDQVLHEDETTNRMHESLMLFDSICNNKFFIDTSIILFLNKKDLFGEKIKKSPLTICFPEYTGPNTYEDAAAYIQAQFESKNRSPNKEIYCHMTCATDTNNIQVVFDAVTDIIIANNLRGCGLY
RGS7-Gao reg – modulates binding of RGS7 to human Galphao. P09471. Multiplexed bead flow cytometry; actives lie on both sides. 0.35% of 220,000 active. AID 1439. binding response (% of control), % at 10 µM; in the data active means binding response below about 49% or above about 150%; inconclusive means no clear call, values can overlap the other calls; inactive means in between;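 further: fluorescent Galphao held in activated GDP-AlF4 state binding bead-coupled RGS7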
RGS8-Gao reg – modulates binding of RGS8 to human Galphao; P09471; multiplexed bead flow cytometry; actives lie on both sides; response (percent of control binding), % at 10 µM; 0.34% of 220,000 active; in the data active means response below about 60% or above about 140%; inactive means in between;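 further: Galphao activated as the GDP aluminium fluoride complex binding bead-coupled RGS8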
RGS4-Gao HTS – RGS4-Galphao interaction regulator (human); 99% of 1,600 active; RGS4–Galpha-o binding response, % at 10 µM; shares compounds with RGS16-Gao HTS; multiplexed bead flow cytometry, RGS–Galpha-o binding;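 further: fluorescently labeled Galpha-o bound to GDP with aluminium fluoride binding biotinylated RGS beads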
Avidin counter – interferes with biotinylated probe binding to avidin beads | inhibition, % at 10 µM | shares compounds with RGS16-Gao HTS | streptavidin beads, fluorescein-biotin binding, flow cytometry | 1,700 tested, under 10 active;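 active means inhibition above 50%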;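 further: median green fluorescence of gated singlet beads compared with DMSO control wells; 0% = DMSO wells and 100% = complete loss of bead fluorescence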
RGS8-Gao single – RGS8-Galphao interaction regulation, single point confirmation; shares compounds with RGS16-Gao HTS; bead-based flow cytometry RGS8-Galphao binding, fluorescence; actives lie on both sides; binding response (% of control), % at 10 µM; 3% of 1,700 active; AID 1836; in the data active means binding response below about 72% or above about 130%; inactive means in between;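 further: Galphao activated as GDP AlF4 complex before binding bead RGS8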
RGS7-Gao single – confirmation of regulators of human RGS7-Galphao interaction; 7.8% of 1,700 active; shares compounds with RGS16-Gao HTS; response (percent of control binding), % at 10 µM; bead-based flow cytometry RGS7-Galphao binding; actives lie on both sides; in the data active means response below about 75% or above about 130%; inactive means in between;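 further: fluorescent Galphao activated with GDP and aluminum fluoride binding bead-coupled RGS7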
RGS16-Gao conf – RGS16-Galphao interaction regulation, single point confirmation. shares compounds with RGS16-Gao HTS. bead-based flow cytometry, RGS16-Galphao binding; actives lie on both sides. response (% of control binding), % at 10 µM. 4% of 1,700 active. AID 1838; in the data active means response below about 74% or above about 130%; inactive means in between;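 further: Galphao activated as the GDP aluminium fluoride complex binding bead-coupled RGS16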
RGS4-Gao single – confirmation of regulators of human RGS4-Galphao interaction; binding response (% of control), % at 10 µM; AID 1840; RGS4-Galphao binding, multiplexed bead flow cytometry; actives lie on both sides; 4% of 1,700 active; shares compounds with RGS16-Gao HTS; in the data active means binding response below about 74% or above about 130%; inactive means in between
RGS19-Gao single – confirmation of regulators of human RGS19-Galphao interaction | 5% of 1,700 active | bead-based flow cytometry RGS19-Galphao binding; actives lie on both sides | shares compounds with RGS16-Gao HTS | response (percent of control binding), % at 10 µM; in the data active means response below about 50% or above about 160%; inactive means in between;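 further: 100% = no compound control and 0% = blank background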
Target sequence (P09471 whole entry, looked up): as above
Target sequence (P49795 whole entry, looked up): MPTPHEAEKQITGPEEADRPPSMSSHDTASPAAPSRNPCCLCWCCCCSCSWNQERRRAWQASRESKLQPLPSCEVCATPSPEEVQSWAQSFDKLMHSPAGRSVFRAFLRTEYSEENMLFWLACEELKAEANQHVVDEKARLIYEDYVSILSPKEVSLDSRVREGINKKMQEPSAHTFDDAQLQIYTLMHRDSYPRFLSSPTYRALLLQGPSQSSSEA
The depositor's hits bear a star; i = inactive; ? = inconclusive; · = no result shown; + = active, no number; [ ] = remark or other dose. In the library only some 0.78% were active in any assay of this set; here they are far more common. Unless noted, how the calls were made is not given here.

SMILES	RGS16-Gao HTS	RGS4-Gao reg	RGS7-Gao reg	RGS8-Gao reg	RGS4-Gao HTS	Avidin counter	RGS8-Gao single	RGS7-Gao single	RGS16-Gao conf	RGS4-Gao single	RGS19-Gao single
c1ccc(CCc2nc3ccccc3[nH]2)cc1	100	91	93	95	·	·	·	·	·	·	·
CCOC(=O)c1c(C)n(C)c2ccc(O)c(CN3CCN(C)CC3)c12	345	131	121	150*[activator]	131*	3	94	102	96	98	95
CN(C)CCCN(C(=O)c1ccco1)c1nc2ccc(F)cc2s1	102	103	?	104	·	·	·	·	·	·	·
COc1ccc(Oc2ccc(/C=C/C(=O)c3ccc(O)cc3)cc2[N+](=O)[O-])cc1	104	104	101	101	·	·	·	·	·	·	·
O=C1CN(C(=O)COC(=O)/C=C/c2ccc(OC(F)F)cc2)c2ccccc2N1	103	100	100	97	·	·	·	·	·	·	·
CC(=O)Oc1ccc2c(=O)c(Oc3ccccc3)c(C)oc2c1OC(C)=O	-3	49*	43*	54*	·	-1	96	94	94	95	93
CCOc1ccc(NC(=O)COC(=O)c2ncc(Cl)c(Cl)c2Cl)cc1	110	103	100	101	·	·	·	·	·	·	·
CSCCC(NC(N)=O)C(=O)NCc1ccccc1Cl (stereo not drawn)	-699*	74	80	95	74*	-3	100	99	98	98	91
O=C(NCC1CCS(=O)(=O)C1)Oc1ccccc1 (stereo not drawn)	291*[activator]	108	108	112	108*	1	102	106	103	104	96
CN1CCN(C(CNS(=O)(=O)c2ccc(Cl)cc2)c2cccnc2)CC1 (stereo not drawn)	164	110	157*[activator]	111	110*	-1	98	94	97	95	90
O=C(O)CCCC(=O)N1CCC(C(O)(c2ccccc2)c2ccccc2)CC1	107	102	95	93	·	-1	103	96	100	99	101
Cn1c(CCNC(=O)c2ccccc2)nc2ccccc21	99	99	102	100	·	·	·	·	·	·	·
Cc1cc(C(=O)CSc2nc3ccccc3c(=O)n2C)c(C)n1Cc1ccc2c(c1)OCO2	+[activator]	+[activator]	121	·	·	0	95	92	96	96	116
O=C(CSC(=S)N1CCCCC1)Nc1ncc2c(n1)CC(c1ccco1)CC2=O (stereo not drawn)	166	181*[activator]	?	144*[activator]	·	0	95	95	97	94	94
CCN1C(=O)C2(SC(NC(C)=O)=NN2C(C)=O)c2cc(C)cc(C)c21 (stereo not drawn)	8	75	77	76	·	·	·	·	·	·	·
O=C1NC(=O)/C(=C\c2ccc(OCc3cccc(C(=O)O)c3)c(Cl)c2)N1	96	97	93	97	·	·	·	·	·	·	·
COc1ccc(OCCNC(=O)C(Cc2c[nH]c3ccccc23)NC(C)=O)cc1 (stereo not drawn)	98	100	94	101	·	·	·	·	·	·	·
Cc1c(C(=O)O)cccc1-n1c(C)cc(/C=N/Nc2ccc([N+](=O)[O-])cn2)c1C	82	89	?	90	·	·	·	·	·	·	·
Cc1ccc(C(=O)NCCN2C3=NC[C@H](C(C)C)N3C[C@H]2Cc2ccc(O)cc2)cc1Br	94	99	102	100	·	·	·	·	·	·	·
CCc1nnc(NC(=O)CC(=O)Nc2ccccc2C(=O)O)s1	·	·	·	·	·	0	98	98	100	99	88
S=C(Nc1ccccc1Cl)N1CCN(Cc2ccccc2)CC1	113	109	110	107	·	·	·	·	·	·	·
CCOC(=O)c1cccc(Nc2ncnc3ccc(C)cc23)c1	102	92	93	98	·	·	·	·	·	·	·
O=C(NC1=NCCS1)c1sc2ccccc2c1Cl	114	·	·	·	·	1	103	100	104	101	85
Cc1cccc(C(=O)Nc2ccc(C(=O)/C=C/c3cccnc3)cc2)c1	242	196*[activator]	186*[activator]	105	·	0	100	105	102	102	103
O=C1/C(=C\c2ccc(-c3ccccc3[N+](=O)[O-])o2)C(c2ccccc2)=NN1c1ccccc1	-1.8*	-5.8*	7.8*	14*	·	-5	100	86	98	95	86
SMILES	RGS16-Gao HTS	RGS4-Gao reg	RGS7-Gao reg	RGS8-Gao reg	RGS4-Gao HTS	Avidin counter	RGS8-Gao single	RGS7-Gao single	RGS16-Gao conf	RGS4-Gao single	RGS19-Gao single
Cn1cccc1/C=C1\SC(=O)N(CC(=O)Nc2ccc(Cl)cc2)C1=O	98	102	100	98	·	·	·	·	·	·	·
O=C(NCc1ccc2c(c1)OCO2)c1cccc([N+](=O)[O-])c1	·	·	·	·	·	2	101	100	103	101	96
Cc1nc2ccccc2nc1N/N=C/c1ccc(O)cc1	96	97	?	99	·	·	·	·	·	·	·
Cc1nn(Cc2ccccc2)c(C)c1C(=O)OCC(=O)c1cc(C)n(C2CC2)c1C	47	80	82	86	·	·	·	·	·	·	·
COC(=O)c1cc(NC(=O)c2ccccc2)c(=O)oc1/C=C/Nc1ccc(Oc2ccccc2)cc1	205*[activator]	215*[activator]	211*[activator]	114	·	-1	125*[activator]	399*[activator]	260*[activator]	284*[activator]	420*[activator]
Cc1[nH]n(-c2ccccc2)c(=S)c1C=NCCCN=Cc1c(C)[nH]n(-c2ccccc2)c1=S	-0.3*	92	95	52*	92*	0	84	113	74*	98	47*
O=C(NCCCN1CCOCC1)c1ccc2c(c1)N(Cc1ccccc1)CCS2	98	102	?	100	·	·	·	·	·	·	·
COC(=O)c1ccccc1COn1c(=O)c[n+]([O-])c2ccccc21	187	231*[activator]	158*[activator]	91	·	0	101	100	99	103	96
O=C1c2ccncc2C(=O)N1CO	-20*	-31*	-10*	8.6*	·	·	·	·	·	·	·
Cc1c(/C=N/NC(=O)c2sc3ccccc3c2Cl)cnn1C	94	96	98	98	·	·	·	·	·	·	·
CCOc1ccc(NC(=O)CC)cc1	107	106	?	105	·	·	·	·	·	·	·
CC(=O)Nc1cnc2ccccc2n1	108	113	181*[activator]	102	113*	0	100	102	97	96	91
O=C(CSc1nnc2n1CCCN2)c1ccc(Cl)cc1	88	+[activator]	-278*	-19*	·	2	100	104	102	105	100
